# According to PubChem BioAssay (NCATS):
# Records with an inconclusive call do not appear. Active and inactive are the calls of the source. Calls come from the whole dose curve; as a rule, active = well fitted cell-killing curve with a large enough effect; inconclusive = small, poorly fitted or top-dose-only effect, or effect the other way; inactive = no such curve, though single readings can be large or run the other way.
# What was measured:
# [1] = Quantitative High-Throughput drug screen in 47 multiple myeloma cell lines against the NCATS MIPE library collection: XG6_PLB cell viability assay (AID 1919865); note: nearly all actives have a fitted effect of over 40% in size
# How it was run: (§1)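 ATP-based CellTiter-Glo luminescence after 48 h drug exposure (37 °C, 5% CO2) of 500 myeloma cells per well. DMSO-only wells set 100% viability, media-only wells 0%; MIPE 4.0 library added by pin tool.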
# [2] = Quantitative High-Throughput drug screen in 47 multiple myeloma cell lines against the NCATS MIPE library collection: XG1_PLB cell viability assay (AID 1919866); note: nearly all actives have a fitted effect of over 35% in size
# How it was run: as §1
# [3] = Quantitative High-Throughput drug screen in 47 multiple myeloma cell lines against the NCATS MIPE library collection: VP6_DJ cell viability assay (AID 1919867); note: nearly all actives have a fitted effect of over 40% in size
# How it was run: as §1
# [4] = Quantitative High-Throughput drug screen in 47 multiple myeloma cell lines against the NCATS MIPE library collection: PE2_PLB cell viability assay (AID 1919869); note: nearly all actives have a fitted effect of over 35% in size
# How it was run: as §1
# [5] = Quantitative High-Throughput drug screen in 47 multiple myeloma cell lines against the NCATS MIPE library collection: PCM6_Riken cell viability assay (AID 1919870); note: nearly all actives have a fitted effect of over 30% in size
# How it was run: as §1
# [6] = Quantitative High-Throughput drug screen in 47 multiple myeloma cell lines against the NCATS MIPE library collection: RPMI8226_ATCC cell viability assay (AID 1919871); note: nearly all actives have a fitted effect of over 30% in size
# How it was run: as §1
# [7] = Quantitative High-Throughput drug screen in 47 multiple myeloma cell lines against the NCATS MIPE library collection: KMS11_JCRBsus cell viability assay (AID 1919873); note: nearly all actives have a fitted effect of over 50% in size
# How it was run: as §1
# [8] = Quantitative High-Throughput drug screen in 47 multiple myeloma cell lines against the NCATS MIPE library collection: KMS28BM_JCRB cell viability assay (AID 1919874); note: nearly all actives have a fitted effect of over 35% in size
# How it was run: as §1
# [9] = Quantitative High-Throughput drug screen in 47 multiple myeloma cell lines against the NCATS MIPE library collection: OPM2_DSMZ cell viability assay (AID 1919872); note: nearly all actives have a fitted effect of over 30% in size
# How it was run: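 Luminescent ATP measurement with CellTiter-Glo gives viability, scaled between DMSO-only wells (100%) and media-only wells (0%). Cells, 500 per well, faced library compounds for 48 hours at 37C.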
# [10] = Quantitative High-Throughput drug screen in 47 multiple myeloma cell lines against the NCATS MIPE library collection: UTMC2_PLB cell viability assay (AID 1919868); conditions: CellTiter-Glo ATP luminescence, 48 h; viability (% of DMSO control): at 45.8 µM (top of the series); note: nearly all actives have a fitted effect of over 55% in size
# How it was run: as §1
# Potency is the fitted concentration of half-maximal effect.
SMILES,Potency [1],Potency [2],Potency [3],Potency [4],Potency [5],Potency [6],Potency [7],Potency [8],Potency [9],Potency [10]
COc1ccc2nc3cc(Cl)ccc3c(Nc3cc(CN4CCCC4)c(O)c(CN4CCCC4)c3)c2n1,14.8 µM (active),18.7 µM (active),9.35 µM (active),18.7 µM (active),16.6 µM (active),18.7 µM (active),16.6 µM (active),23.5 µM (active),–,–
C[C@H]1[C@H](O)O[C@@H]2O[C@@]3(C)CC[C@@H]4[C@H](C)CC[C@@H]1[C@@]24OO3,3.72 µM (active),3.72 µM (active),1.48 µM (active),2.35 µM (active),–,1.32 µM (active),1.66 µM (active),13.2 µM (active),–,–
COc1ccc2c(c1)CC[C@H]1[C@@H]2CC[C@]2(C)[C@@H](NCCCCCCN3C(=O)C=CC3=O)CC[C@H]12,inactive,inactive,inactive,inactive,inactive,–,inactive,inactive,–,–
Cc1ccccc1C(C(=O)NC1CCCCC1)N(C(=O)CNc1ccc(C#N)cc1)c1cccc(F)c1 (stereo unspecified),inactive,inactive,inactive,inactive,–,23.5 µM (active),–,–,inactive,–
O=C(NC[C@H](O)CO)c1ccncc1Nc1ccc(I)cc1F,7.43 µM (active),14.8 µM (active),10.5 µM (active),5.26 µM (active),16.6 µM (active),0.833 µM (active),–,inactive,–,–
C[C@]12CC[C@@H]3c4ccc(O)cc4CC[C@H]3[C@H]1[C@@H](O)[C@@H](O)[C@H]2O,14.8 µM (active),14.8 µM (active),inactive,inactive,–,–,–,–,inactive,–
C=C1[C@H](n2cnc3c(=O)[nH]c(N)nc32)C[C@H](O)[C@H]1CO,inactive,1.18 µM (active),4.69 µM (active),inactive,–,inactive,–,–,inactive,–
COc1c(C)cnc(Cn2cnc3c(Cl)nc(N)nc32)c1C,0.264 µM (active),0.118 µM (active),0.148 µM (active),0.235 µM (active),–,–,0.0662 µM (active),–,0.187 µM (active),–
N#CC(c1ccc(Cl)cc1)c1c(Cl)cc(-n2ncc(=O)[nH]c2=O)cc1Cl (stereo unspecified),14.8 µM (active),18.7 µM (active),20.9 µM (active),18.7 µM (active),23.5 µM (active),–,–,inactive,inactive,–
CCC(=C(CC)c1ccc(O)cc1)c1ccc(O)cc1,20.9 µM (active),14.8 µM (active),18.7 µM (active),18.7 µM (active),18.7 µM (active),29.6 µM (active),–,16.6 µM (active),26.4 µM (active),–
COc1cc2c(cc1Cc1cccc(Cl)c1F)c(=O)c(C(=O)O)cn2[C@H](CO)C(C)C,18.7 µM (active),18.7 µM (active),10.5 µM (active),23.5 µM (active),16.6 µM (active),14.8 µM (active),2.96 µM (active),23.5 µM (active),–,–
NCc1c[nH]c(=S)n1[C@H]1CCc2c(F)cc(F)cc2C1,18.7 µM (active),9.35 µM (active),3.32 µM (active),16.6 µM (active),2.96 µM (active),26.4 µM (active),20.9 µM (active),20.9 µM (active),–,–
CCOC(=O)[C@H](CCc1ccccc1)N[C@@H](C)C(=O)N1CCCC1C(=O)O (stereo partly specified),23.5 µM (active),23.5 µM (active),20.9 µM (active),inactive,26.4 µM (active),inactive,inactive,inactive,–,–
Cc1ccc(NC(=O)c2ccc(CN3CCN(C)CC3)cc2)cc1Nc1nc(-c2cccnc2)cs1,7.43 µM (active),13.2 µM (active),8.33 µM (active),11.8 µM (active),4.18 µM (active),18.7 µM (active),10.5 µM (active),20.9 µM (active),–,–
O=C(O)C1=CO[C@@H](O[C@@H]2O[C@H](CO)[C@H](O)[C@H](O)[C@H]2O)[C@@H]2C(CO)=CC[C@H]12,inactive,inactive,inactive,inactive,–,4.18 µM (active),inactive,inactive,inactive,–
CCc1cc(-c2n[nH]c(C)c2-c2ccc3c(c2)OCCO3)c(O)cc1O,9.35 µM (active),4.18 µM (active),4.18 µM (active),8.33 µM (active),8.33 µM (active),6.62 µM (active),1.87 µM (active),11.8 µM (active),7.43 µM (active),–
Cc1cccc2c1CC[C@H](CN1CCC(c3c(Cl)cccc3Cl)CC1)C[C@@H]2O,20.9 µM (active),20.9 µM (active),14.8 µM (active),20.9 µM (active),18.7 µM (active),–,14.8 µM (active),–,–,–
CCCCN(CCCC)CC(O)c1cc(Cl)cc2c1-c1ccc(Cl)cc1C2=Cc1ccc(Cl)cc1 (stereo unspecified),26.4 µM (active),23.5 µM (active),23.5 µM (active),20.9 µM (active),–,–,–,23.5 µM (active),–,–
Cc1ccc2c(c1)C(=O)[C@]1(O)CCN(c3ccccc3)C1=N2,inactive,inactive,–,inactive,inactive,–,–,10.5 µM (active),inactive,4.69 µM (active)
O=C1Nc2ccc(I)cc2C1=Cc1cc(Br)c(O)c(Br)c1,inactive,20.9 µM (active),–,14.8 µM (active),–,inactive,18.7 µM (active),–,inactive,14.8 µM (active)
O=C(Nc1cccc(Cl)c1)Nc1ncc(CCNc2ncnc3ccsc23)s1,4.18 µM (active),1.32 µM (active),–,4.18 µM (active),5.26 µM (active),5.9 µM (active),–,–,–,0.372 µM (active)
CC[C@H](NC(=O)[C@H](C)NC)C(=O)N1C[C@@H](O)C[C@H]1Cc1c(-c2[nH]c3cc(F)ccc3c2C[C@H]2C[C@H](O)CN2C(=O)[C@H](CC)NC(=O)[C@H](C)NC)[nH]c2cc(F)ccc12,4.18 µM (active),5.9 µM (active),3.72 µM (active),–,5.9 µM (active),1.32 µM (active),inactive,inactive,–,–
CN[C@@H]1CN(c2ccc3c(=O)c(C(=O)O)cn(-c4nccs4)c3n2)C[C@@H]1OC,1.62 µM (active),7.24 µM (active),–,1.82 µM (active),3.23 µM (active),12.9 µM (active),–,–,–,1.29 µM (active)
COc1cc(Nc2nc3ccccc3nc2NS(=O)(=O)c2ccc(NC(=O)c3ccc(C)c(OC)c3)cc2)cc(OC)c1,13.2 µM (active),13.2 µM (active),5.9 µM (active),–,2.35 µM (active),–,–,–,–,–
C#C[C@]1(O)CC[C@H]2[C@H]3CCc4cc(OC)ccc4[C@H]3CC[C@@]21C,16.6 µM (active),14.8 µM (active),16.6 µM (active),–,–,–,–,–,inactive,–
O=C1C(c2c(O)[nH]c3ccccc23)=Nc2ccccc21,0.296 µM (active),0.418 µM (active),–,1.66 µM (active),–,–,–,inactive,inactive,inactive
Cn1cc(-c2ccc3nnc(Sc4ccc5ncccc5c4)n3n2)cn1,26.4 µM (active),26.4 µM (active),18.7 µM (active),–,–,–,inactive,inactive,inactive,–
Cc1cc(NC(=O)Nc2ccc(N(C)C)cc2)c2cc(F)cc(F)c2n1,inactive,3.32 µM (active),–,inactive,inactive,–,–,inactive,–,inactive
